Calls of active or inactive are those of the source.
Experiments:
[1] = small molecules captured by biotinylated probe aFSTL3 – biochemical, small-molecule microarray, fluorescence 635/667, stem cell growth factor project, primary screen (AID 1064); details: higher = more signal;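 note: measures binding of the biotinylated anti-FSTL3 antibody to printed compounds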
[2] = binders from COS7 lysate, DM2A8 probe, primary screen, torsin A project, cell lysate, small-molecule microarray, fluorescence 635/667 (AID 1065); details: higher = more signal, COS7 lysate expressing mutant human TOR1A
[3] = small molecules captured by biotinylated probe aFGF2 – biochemical, small-molecule microarray, fluorescence 635/667, stem cell growth factor project, primary screen (AID 1067); details: higher = more signal;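 note: measures binding of biotinylated aFGF2 protein to printed compounds on slides; z-score merges feature fluorescence and signal-to-noise across triplicate slides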
[4] = small molecules captured by biotinylated probe aFGF10 – biochemical, small-molecule microarray, fluorescence 635/667, stem cell growth factor project, primary screen (AID 1071); details: higher = more signal;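 note: score merges 667 nm spot intensity and signal to noise from triplicate slides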
[5] = molecular target: Neurogenic locus notch homolog protein 2 (Homo sapiens) (UniProt Q04721); experiment: small molecules binding Notch2 protein – biochemical, small-molecule microarray, 635 nm fluorescence, stem cell growth factors, primary screen (AID 1073); details: higher = more signal
Chain of Neurogenic locus notch homolog protein 2 (Homo sapiens) (Q04721 whole entry, looked up, canonical isoform): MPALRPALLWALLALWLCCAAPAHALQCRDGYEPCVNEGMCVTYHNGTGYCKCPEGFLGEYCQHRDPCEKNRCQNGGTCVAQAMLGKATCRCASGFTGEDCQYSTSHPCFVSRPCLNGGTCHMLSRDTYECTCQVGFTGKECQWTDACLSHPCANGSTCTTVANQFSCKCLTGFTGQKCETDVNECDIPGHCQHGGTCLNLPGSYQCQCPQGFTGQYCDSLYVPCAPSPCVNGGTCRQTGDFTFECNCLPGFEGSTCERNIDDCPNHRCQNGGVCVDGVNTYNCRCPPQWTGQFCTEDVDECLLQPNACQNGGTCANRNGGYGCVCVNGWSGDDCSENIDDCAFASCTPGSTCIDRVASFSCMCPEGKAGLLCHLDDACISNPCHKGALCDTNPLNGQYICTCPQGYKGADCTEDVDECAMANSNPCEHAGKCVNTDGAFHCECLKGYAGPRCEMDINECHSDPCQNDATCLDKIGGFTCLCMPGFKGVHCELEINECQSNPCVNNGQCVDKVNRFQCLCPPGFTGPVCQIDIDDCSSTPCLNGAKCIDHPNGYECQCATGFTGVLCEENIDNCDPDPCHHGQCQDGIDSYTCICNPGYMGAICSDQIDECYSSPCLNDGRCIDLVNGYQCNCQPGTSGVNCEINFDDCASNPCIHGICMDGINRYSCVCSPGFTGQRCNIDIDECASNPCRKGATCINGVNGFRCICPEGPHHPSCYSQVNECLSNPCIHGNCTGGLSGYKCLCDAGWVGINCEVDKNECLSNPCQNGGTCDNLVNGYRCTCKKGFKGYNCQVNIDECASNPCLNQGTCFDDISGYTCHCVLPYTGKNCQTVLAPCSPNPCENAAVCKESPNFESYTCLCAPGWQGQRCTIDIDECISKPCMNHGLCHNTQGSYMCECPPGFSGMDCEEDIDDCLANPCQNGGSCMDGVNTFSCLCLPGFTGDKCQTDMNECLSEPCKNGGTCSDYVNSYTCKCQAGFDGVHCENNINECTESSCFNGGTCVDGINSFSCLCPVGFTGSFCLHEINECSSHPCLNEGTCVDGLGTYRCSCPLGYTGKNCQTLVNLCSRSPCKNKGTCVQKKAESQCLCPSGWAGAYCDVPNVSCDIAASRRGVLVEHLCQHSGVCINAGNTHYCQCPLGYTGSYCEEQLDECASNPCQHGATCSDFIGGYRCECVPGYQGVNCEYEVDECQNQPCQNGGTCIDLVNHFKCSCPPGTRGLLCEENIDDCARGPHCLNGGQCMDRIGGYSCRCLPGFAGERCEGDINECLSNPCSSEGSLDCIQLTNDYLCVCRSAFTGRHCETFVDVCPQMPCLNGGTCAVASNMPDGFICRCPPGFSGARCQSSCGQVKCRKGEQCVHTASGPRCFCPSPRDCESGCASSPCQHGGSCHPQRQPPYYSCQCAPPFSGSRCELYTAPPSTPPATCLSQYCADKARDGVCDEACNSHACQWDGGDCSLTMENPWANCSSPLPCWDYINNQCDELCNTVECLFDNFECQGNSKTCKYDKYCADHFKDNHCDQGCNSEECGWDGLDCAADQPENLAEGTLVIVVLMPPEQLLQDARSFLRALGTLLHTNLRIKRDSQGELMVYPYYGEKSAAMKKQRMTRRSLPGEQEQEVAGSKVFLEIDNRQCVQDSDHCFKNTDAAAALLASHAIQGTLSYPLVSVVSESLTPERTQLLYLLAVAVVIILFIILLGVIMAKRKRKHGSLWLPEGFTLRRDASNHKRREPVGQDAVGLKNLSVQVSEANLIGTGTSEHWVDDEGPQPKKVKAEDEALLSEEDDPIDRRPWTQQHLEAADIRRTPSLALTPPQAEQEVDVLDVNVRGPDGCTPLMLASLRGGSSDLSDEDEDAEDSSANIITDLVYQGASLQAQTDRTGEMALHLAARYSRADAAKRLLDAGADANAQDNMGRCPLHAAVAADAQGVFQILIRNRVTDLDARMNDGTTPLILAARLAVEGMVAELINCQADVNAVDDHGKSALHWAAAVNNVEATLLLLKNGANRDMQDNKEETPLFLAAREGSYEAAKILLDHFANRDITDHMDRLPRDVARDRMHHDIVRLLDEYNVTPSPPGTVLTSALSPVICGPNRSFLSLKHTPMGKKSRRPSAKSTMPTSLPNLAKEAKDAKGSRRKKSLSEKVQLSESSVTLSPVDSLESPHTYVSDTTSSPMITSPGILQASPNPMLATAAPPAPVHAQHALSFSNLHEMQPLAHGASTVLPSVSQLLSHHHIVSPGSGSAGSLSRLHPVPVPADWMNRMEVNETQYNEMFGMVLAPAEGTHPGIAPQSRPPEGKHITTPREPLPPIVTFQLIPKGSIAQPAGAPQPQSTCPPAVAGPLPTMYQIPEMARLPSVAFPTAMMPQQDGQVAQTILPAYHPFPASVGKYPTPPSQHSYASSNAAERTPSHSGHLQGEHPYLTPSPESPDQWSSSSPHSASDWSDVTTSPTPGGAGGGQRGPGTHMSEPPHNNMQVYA

[6] = molecular target: Pro-neuregulin-1, membrane-bound isoform (Homo sapiens) (UniProt Q02297); experiment: small molecules binding neuregulin-1 protein – biochemical, small-molecule microarray, fluorescence 635/667, psychiatric disease protein project, primary screen (AID 1075); details: NRG1 binding, 635 nm fluorescence, higher = more signal;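 note: score combines 667 nm spot fluorescence with signal to noise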
Chain of Pro-neuregulin-1, membrane-bound isoform (Homo sapiens) (Q02297 whole entry, looked up, the tested form may be a part, canonical isoform): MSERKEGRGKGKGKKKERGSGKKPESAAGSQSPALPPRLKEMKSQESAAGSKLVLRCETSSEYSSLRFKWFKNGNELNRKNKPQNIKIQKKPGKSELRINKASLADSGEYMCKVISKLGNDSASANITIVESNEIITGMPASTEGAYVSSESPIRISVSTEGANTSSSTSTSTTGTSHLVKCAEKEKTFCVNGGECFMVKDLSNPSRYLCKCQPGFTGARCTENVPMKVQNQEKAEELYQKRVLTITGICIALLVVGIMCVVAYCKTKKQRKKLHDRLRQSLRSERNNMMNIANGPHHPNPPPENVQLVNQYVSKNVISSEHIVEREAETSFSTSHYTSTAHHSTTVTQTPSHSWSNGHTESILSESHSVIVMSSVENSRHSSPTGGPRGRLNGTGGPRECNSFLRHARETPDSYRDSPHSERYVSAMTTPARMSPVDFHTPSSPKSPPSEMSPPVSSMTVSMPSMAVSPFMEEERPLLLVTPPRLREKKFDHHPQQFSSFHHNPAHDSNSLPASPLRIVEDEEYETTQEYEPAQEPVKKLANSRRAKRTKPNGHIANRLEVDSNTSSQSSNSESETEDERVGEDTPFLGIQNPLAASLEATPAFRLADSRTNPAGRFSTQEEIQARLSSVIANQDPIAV

[7] = system: Neuregulin-1 EGF-like domain; experiment: small molecules binding NRG1 EGF domain – biochemical, small-molecule microarray, 635 nm fluorescence, primary screen (AID 1081); details: higher = more signal;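 note: binding of the protein to compounds printed on small-molecule microarray slides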
[8] = FRG1 expression reporter modulators in myotubes – cell-based, C2C12 myotubes, firefly/Renilla luciferase, luminescence, FRG1 inhibition for FSHD, primary screen (AID 1084); details: FRG1 promoter luciferase, higher = more signal, called active from +8 up or from −8 down
[9] = small molecules captured by biotinylated probe aFST – biochemical, small-molecule microarray, fluorescence 635/667, stem cell growth factor project, primary screen (AID 1086); details: higher = more signal;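 note: score merges 667 nm fluorescence with signal-to-noise of each printed compound spot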
[10] = binders of probe aHhip on microarray, primary screen, stem cell growth factor project, biochemical, small-molecule microarray, fluorescence 635/667 (AID 1087); details: higher = more signal;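 note: score merges spot fluorescence at 667nm with spot signal to noise ratio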
[11] = system: PRMT1 (protein arginine N-methyltransferase 1); experiment: small molecules binding arginine methyltransferase PRMT1 – biochemical, small-molecule microarray, 635 nm fluorescence, primary screen (AID 1088); details: higher = more signal;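 note: binding of Prmt1 protein to compounds spotted on small-molecule microarray slides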
[12] = growth effects on S. cerevisiae YJM789 – YJM789 clinical isolate, OD600, 24 h, basal, primary screen (AID 1089); details: higher = more signal, called active from +8 up or from −8 down;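 note: growth of clinical yeast isolate S. cerevisiae YJM 789 seeded 1000 cells per well; test concentration not given here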
[13] = S. pombe growth modifiers, basal conditions – strain 972, OD600, 24 h, no modulator, primary screen (AID 1090);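 note: basal condition with compound alone and no growth modifier present; test concentration not given here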; details: S. pombe 972 growth, higher = more signal, called active from +8 up or from −8 down
[14] = budding yeast growth modifiers under rapamycin – strain BY4716, OD600, 96 h, primary screen (AID 1091); note: test concentration not given here; details: S. cerevisiae BY4716 + rapamycin, higher = more signal, called active from +8 up or from −8 down
[15] = molecular target: Torsin-1A-interacting protein 2 (Homo sapiens) (UniProt Q8NFQ8); experiment: small molecules binding lysate-expressed LULL1 – cell lysate, human LULL1 lysate, 635/667 nm fluorescence, primary screen (AID 1092); details: small-molecule microarray, hLULL1 lysate binding, 635 nm fluorescence; higher = more signal;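 note: probe is lysate of COS7 cells overexpressing human LULL1; score merges per-feature 667 nm fluorescence with signal-to-noise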
Chain of Torsin-1A-interacting protein 2 (Homo sapiens) (Q8NFQ8 whole entry, looked up): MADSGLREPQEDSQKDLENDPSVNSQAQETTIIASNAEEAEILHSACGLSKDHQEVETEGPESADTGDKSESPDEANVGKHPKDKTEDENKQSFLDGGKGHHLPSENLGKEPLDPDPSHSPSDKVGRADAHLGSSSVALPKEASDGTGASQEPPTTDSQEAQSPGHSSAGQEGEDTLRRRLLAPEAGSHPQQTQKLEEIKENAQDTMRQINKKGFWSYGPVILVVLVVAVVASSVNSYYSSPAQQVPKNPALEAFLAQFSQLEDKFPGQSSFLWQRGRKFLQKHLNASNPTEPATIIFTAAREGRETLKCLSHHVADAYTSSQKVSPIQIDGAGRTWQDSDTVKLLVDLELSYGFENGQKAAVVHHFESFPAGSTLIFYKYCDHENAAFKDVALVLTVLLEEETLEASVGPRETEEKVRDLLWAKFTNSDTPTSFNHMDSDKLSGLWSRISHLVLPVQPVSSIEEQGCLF

[16] = optical density change of DRC41 E. coli – strain DRC41, OD650, 24 h, E. coli filamentation project, primary screen (AID 1093);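 note: MC1000 strain lacking acrAB efflux and sulA so SOS filamentation is blocked; test concentration not given here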; details: E. coli DRC41 growth, higher = more signal, called active from +8 up or from −8 down
[17] = probe aLefty2 binding to arrayed compounds – biochemical, biotinylated probe, 635/667 nm fluorescence, primary screen (AID 1094); details: small-molecule microarray, higher = more signal;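 note: score merges spot fluorescence near 667 nm with spot signal-to-noise ratio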
[18] = system: Noggin (protein binding on small-molecule microarray); experiment: small molecules binding Noggin protein – biochemical, 635/667 nm fluorescence, primary screen (AID 1095); details: 635 nm fluorescence, higher = more signal;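 note: score merges 667 nm feature fluorescence with signal to noise over triplicate slides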
[19] = molecular target: Neurogenic locus notch homolog protein 3 (Homo sapiens) (UniProt Q9UM47); experiment: small molecules binding NOTCH3 protein – biochemical, 635/667 nm fluorescence, primary screen (AID 1096); details: small-molecule microarray, 635 nm fluorescence, higher = more signal
[20] = probe aEGFR binding to arrayed compounds – biochemical, biotinylated probe, 635/667 nm fluorescence, primary screen (AID 1097); details: small-molecule microarray, higher = more signal;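 note: probe is a biotinylated anti-EGFR antibody binding compounds printed on slides; score combines fluorescence near 667 nm and signal to noise of each spot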

| Compound | composite z-score [1] | composite z-score [2] | composite z-score [3] | composite z-score [4] | composite z-score [5] | composite z-score [6] | composite z-score [7] | z-score [8] | composite z-score [9] | composite z-score [10] | composite z-score [11] | z-score [12] | z-score [13] | z-score [14] | composite z-score [15] | z-score [16] | composite z-score [17] | composite z-score [18] | composite z-score [19] | composite z-score [20] |
| --- | --- | --- | --- | --- | --- | --- | --- | --- | --- | --- | --- | --- | --- | --- | --- | --- | --- | --- | --- | --- |
| O=C1O[C@H](c2ccccc2)[C@H](c2ccccc2)N2[C@H]1[C@@H](C(=O)N1CCN(c3ncccn3)CC1)[C@]1(C(=O)Nc3ccc(C#CCCO)cc31)[C@H]2c1ccccc1OCCO | -0.301 | 0.851 | 0.0002 | 0.931 | 1.33 | 1.64 | 0.965 | -0.363 (inactive) | 0.312 | 0.0219 | 1.54 | 1.36 (inactive) | -1.62 (inactive) | 3.87 (inactive) | 2.79 | 0.797 (inactive) | -0.166 | 0.942 | 1.06 | -0.0014 |
| CC(C)c1ccc(NN2C(C(O)c3cccs3)C=CC3C(=O)N(c4ccccc4)C(=O)C32)cc1 (stereo not given) | 0.222 | -0.14 | 0.117 | 0.353 | 1.66 | 1.54 | 1.19 | -1.87 (inactive) | 0.979 | 0.122 | 1.54 | 0.354 (inactive) | 0.758 (inactive) | 0.331 (inactive) | 3.36 | -1.14 (inactive) | 0.453 | -0.0307 | 1.06 | 0.08 |
| CC1CC/C=C\[C@H]2OC34C=CCN(c5ccc(Cl)cc5)C(=O)[C@H]3N(C(CO)C(C)C)C(=O)[C@]4(C)C2C(=O)O1 (stereo not given in full) | -0.128 | 1.9 | -0.146 | -0.38 | -0.594 | 1 | 1.47 | 0.51 (inactive) | -0.637 | 0.0373 | -0.538 | 1.04 (inactive) | -0.775 (inactive) | -0.439 (inactive) | 2.25 | -0.304 (inactive) | -0.166 | -0.643 | 0.161 | -0.233 |
| CCCCCCC#C[Si](O[C@H](c1ccccc1)c1cn(Cc2cccc(Cl)c2)nn1)(C(C)C)C(C)C | -0.194 | 0.485 | -0.161 | 0.238 | 0.631 | 0.485 | 0.382 | -0.891 (inactive) | -0.0431 | -0.0994 | 1 | -0.381 (inactive) | 0.403 (inactive) | -0.162 (inactive) | 0.416 | 1.12 (inactive) | -0.0719 | 0.255 | 0.487 | -0.0828 |
| C=CC[C@]1(C(=O)N2CCOCC2)N=C(c2ccc(OCCCO)cc2)O[C@H]1c1ccccc1CN=[N+]=[N-] | -0.0635 | 1.3 | 0.103 | 1.04 | 1.54 | 1.77 | 1.3 | -1.34 (inactive) | 1.99 | 0.28 | 1.53 | -0.819 (inactive) | -1.63 (inactive) | -0.119 (inactive) | 3.49 | 0.191 (inactive) | 0.0503 | 1.57 | 1.05 | -0.0111 |
| [N-]=[N+]=NCc1ccccc1[C@H]1OC(c2ccc(OCCCO)cc2)=N[C@@]1(Cc1ccccc1N=[N+]=[N-])C(=O)NCCN1CCOCC1 | 0.0233 | 0.0401 | 0.14 | 0.981 | 1.61 | 1.49 | 1.1 | 0.342 (inactive) | 1.21 | 0.113 | 1.54 | 0.0051 (inactive) | -13.9 (active) | 0.355 (inactive) | 3.43 | 0.72 (inactive) | 0.328 | 0.476 | 1.02 | -0.0205 |
| N#Cc1ccc(NN2C(C(O)c3ccccc3)C=CC3C(=O)N(c4ccccc4)C(=O)C32)cc1 (stereo not given) | 0.0243 | -0.0347 | 0.111 | 0.379 | 0.639 | 1.15 | 1.09 | 0.474 (inactive) | 0.64 | -0.151 | -0.827 | -0.541 (inactive) | 0.836 (inactive) | 1.77 (inactive) | 3.29 | -0.676 (inactive) | 0.228 | -0.229 | 0.552 | -0.0531 |
| C#CCNS(=O)(=O)N(C)C | -0.49 | 0.0943 | -0.0291 | 0.276 | 0.707 | 0.174 | 0.774 | -0.533 (inactive) | -0.136 | 0.208 | 0.392 | 1.24 (inactive) | 0.783 (inactive) | 0.689 (inactive) | 0.43 | 0.663 (inactive) | -0.139 | 0.4 | 0.579 | -0.054 |
| CC(C)CN1C(=O)[C@@]2(Cc3ccccc31)c1ccccc1C(=O)N(Cc1ccccc1)[C@H]2c1ccc(CO)cc1 | 0.849 | -0.675 | -0.148 | -0.0466 | -0.713 | -0.544 | -0.152 | -0.314 (inactive) | -0.759 | -0.261 | -0.594 | -0.0832 (inactive) | -0.519 (inactive) | -1.46 (inactive) | 0.771 | -0.336 (inactive) | -0.131 | -0.34 | -0.395 | -0.348 |
| CC(C)CNC(=O)[C@@]1(C)c2ccccc2C(=O)N(Cc2ccccc2)[C@H]1c1ccc(CO)cc1 | 1.69 | -1.04 | -0.206 | -1.42 | -0.762 | 0.839 | 0.614 | -1.26 (inactive) | 0.267 | -0.164 | -0.579 | -1.79 (inactive) | -0.849 (inactive) | -0.879 (inactive) | 3.04 | -0.483 (inactive) | 0.0397 | -1.79 | -0.643 | -0.285 |
